# Results reported in publication PMC5540273 (PLoS ONE, 2017).
# Tests used:
# Settings in all cases: concentration: 1 μM, replicates: in singlicate; n = 1
# [1] = test system: MRCKA
# [2] = test system: T1, MRCKB
# T1 construct: gene CDC42BPB
# [3] = test system: MST1R
# [4] = test system: T2, MST1
# T2 construct: gene STK4
# [5] = test system: T3, MST2
# T3 construct: gene STK3
# [6] = test system: T4, MST3
# T4 construct: gene STK24
# [7] = test system: MST4
# [8] = test system: MTOR
# [9] = test system: MUSK
# [10] = test system: MYLK2
# 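Also: KINOMEscan kinase panel screen.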
Compound,%Inh [1] [%],%Inh [2] [%],%Inh [3] [%],%Inh [4] [%],%Inh [5] [%],%Inh [6] [%],%Inh [7] [%],%Inh [8] [%],%Inh [9] [%],%Inh [10] [%]
COc1ccc(Nc2nccc(N3CCC(NC(=O)Nc4ccc5c(c4)OCO5)C3)n2)cc1 (centres unmarked) [GSK1379745],11,0,0,6,0,32,0,35,17,6
CSc1nn2c(=O)cc(N3CCOCC3)nc2n1Cc1cccc(Cl)c1Cl [GSK2347225],29,4,59,6,0,4,0,28,16,15
CCc1nc(-c2cccc(C)c2)c(-c2ccnc(NC(=O)c3ccccc3)c2)s1,0,0,32,11,12,8,9,–,0,0
Cn1ccc2ncnc(Oc3ccc(NC(=O)Nc4cccnc4)c(Cl)c3)c21,0,0,15,12,0,10,0,0,7,0
Cn1ccc2ncnc(Nc3ccc(Oc4cccc(Cl)c4)c(Cl)c3)c21,0,0,42,6,25,10,0,0,3,20
Fc1ccc(Nc2nccc(-c3c(-c4ccc(Cl)cc4)nn4ncccc34)n2)cc1F [GW829058],2,21,0,13,11,0,30,26,26,16
N#Cc1ccc(Oc2ccc(Nc3ncnc4cc[nH]c34)cc2Cl)cc1,12,32,11,10,19,24,0,13,6,16
Cl.Fc1ccccc1COc1ccc(Nc2ncnc3ccc(-c4nnc(C(F)(F)F)o4)cc23)cc1Cl [GW424170],7,0,18,0,0,0,0,0,0,0
Cc1cc(N2CCC(NS(=O)(=O)c3ccc(F)cc3)CC2)nc(Nc2cccc(C#N)c2)n1.O=C(O)C(F)(F)F [GSK1653537],0,0,17,8,0,7,0,6,8,0
